Only some compounds are listed: those with a hit (about 27% of all), similar ones and a draw of the others.
CYP2C19 act – human CYP2C19 activators, primary screen, biochemical, luminescence; recombinant CYP2C19, luciferin-H EGE luminescence; stronger effect = higher value; 0 = fully inhibited enzyme, 1 = untreated enzyme; activation factor at 5 µM; 96,000 tested, under 10 active;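 active = activation factor of at least 2 at 5 µM in the primary screen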;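 also: 0 = wells with 2.5 mM tranylcypromine and 1 = vehicle-only wells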
Cav32 inh – Cav3.2 calcium influx blockers – cell-based, Fluo-4 calcium fluorescence, FDSS, MLSMR library, primary screen | B-score at 10 µM | Cav3.2-expressing cells; stronger effect = lower value | actives 4% (n = 100,000) | Voltage-dependent T-type calcium channel subunit alpha-1H (Homo sapiens), O95180;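 active = single-dose well whose peak fluorescence ratio is a statistical outlier from its plate by either plate-standardised score or position-corrected B-score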
Target sequence (O95180 whole entry, looked up): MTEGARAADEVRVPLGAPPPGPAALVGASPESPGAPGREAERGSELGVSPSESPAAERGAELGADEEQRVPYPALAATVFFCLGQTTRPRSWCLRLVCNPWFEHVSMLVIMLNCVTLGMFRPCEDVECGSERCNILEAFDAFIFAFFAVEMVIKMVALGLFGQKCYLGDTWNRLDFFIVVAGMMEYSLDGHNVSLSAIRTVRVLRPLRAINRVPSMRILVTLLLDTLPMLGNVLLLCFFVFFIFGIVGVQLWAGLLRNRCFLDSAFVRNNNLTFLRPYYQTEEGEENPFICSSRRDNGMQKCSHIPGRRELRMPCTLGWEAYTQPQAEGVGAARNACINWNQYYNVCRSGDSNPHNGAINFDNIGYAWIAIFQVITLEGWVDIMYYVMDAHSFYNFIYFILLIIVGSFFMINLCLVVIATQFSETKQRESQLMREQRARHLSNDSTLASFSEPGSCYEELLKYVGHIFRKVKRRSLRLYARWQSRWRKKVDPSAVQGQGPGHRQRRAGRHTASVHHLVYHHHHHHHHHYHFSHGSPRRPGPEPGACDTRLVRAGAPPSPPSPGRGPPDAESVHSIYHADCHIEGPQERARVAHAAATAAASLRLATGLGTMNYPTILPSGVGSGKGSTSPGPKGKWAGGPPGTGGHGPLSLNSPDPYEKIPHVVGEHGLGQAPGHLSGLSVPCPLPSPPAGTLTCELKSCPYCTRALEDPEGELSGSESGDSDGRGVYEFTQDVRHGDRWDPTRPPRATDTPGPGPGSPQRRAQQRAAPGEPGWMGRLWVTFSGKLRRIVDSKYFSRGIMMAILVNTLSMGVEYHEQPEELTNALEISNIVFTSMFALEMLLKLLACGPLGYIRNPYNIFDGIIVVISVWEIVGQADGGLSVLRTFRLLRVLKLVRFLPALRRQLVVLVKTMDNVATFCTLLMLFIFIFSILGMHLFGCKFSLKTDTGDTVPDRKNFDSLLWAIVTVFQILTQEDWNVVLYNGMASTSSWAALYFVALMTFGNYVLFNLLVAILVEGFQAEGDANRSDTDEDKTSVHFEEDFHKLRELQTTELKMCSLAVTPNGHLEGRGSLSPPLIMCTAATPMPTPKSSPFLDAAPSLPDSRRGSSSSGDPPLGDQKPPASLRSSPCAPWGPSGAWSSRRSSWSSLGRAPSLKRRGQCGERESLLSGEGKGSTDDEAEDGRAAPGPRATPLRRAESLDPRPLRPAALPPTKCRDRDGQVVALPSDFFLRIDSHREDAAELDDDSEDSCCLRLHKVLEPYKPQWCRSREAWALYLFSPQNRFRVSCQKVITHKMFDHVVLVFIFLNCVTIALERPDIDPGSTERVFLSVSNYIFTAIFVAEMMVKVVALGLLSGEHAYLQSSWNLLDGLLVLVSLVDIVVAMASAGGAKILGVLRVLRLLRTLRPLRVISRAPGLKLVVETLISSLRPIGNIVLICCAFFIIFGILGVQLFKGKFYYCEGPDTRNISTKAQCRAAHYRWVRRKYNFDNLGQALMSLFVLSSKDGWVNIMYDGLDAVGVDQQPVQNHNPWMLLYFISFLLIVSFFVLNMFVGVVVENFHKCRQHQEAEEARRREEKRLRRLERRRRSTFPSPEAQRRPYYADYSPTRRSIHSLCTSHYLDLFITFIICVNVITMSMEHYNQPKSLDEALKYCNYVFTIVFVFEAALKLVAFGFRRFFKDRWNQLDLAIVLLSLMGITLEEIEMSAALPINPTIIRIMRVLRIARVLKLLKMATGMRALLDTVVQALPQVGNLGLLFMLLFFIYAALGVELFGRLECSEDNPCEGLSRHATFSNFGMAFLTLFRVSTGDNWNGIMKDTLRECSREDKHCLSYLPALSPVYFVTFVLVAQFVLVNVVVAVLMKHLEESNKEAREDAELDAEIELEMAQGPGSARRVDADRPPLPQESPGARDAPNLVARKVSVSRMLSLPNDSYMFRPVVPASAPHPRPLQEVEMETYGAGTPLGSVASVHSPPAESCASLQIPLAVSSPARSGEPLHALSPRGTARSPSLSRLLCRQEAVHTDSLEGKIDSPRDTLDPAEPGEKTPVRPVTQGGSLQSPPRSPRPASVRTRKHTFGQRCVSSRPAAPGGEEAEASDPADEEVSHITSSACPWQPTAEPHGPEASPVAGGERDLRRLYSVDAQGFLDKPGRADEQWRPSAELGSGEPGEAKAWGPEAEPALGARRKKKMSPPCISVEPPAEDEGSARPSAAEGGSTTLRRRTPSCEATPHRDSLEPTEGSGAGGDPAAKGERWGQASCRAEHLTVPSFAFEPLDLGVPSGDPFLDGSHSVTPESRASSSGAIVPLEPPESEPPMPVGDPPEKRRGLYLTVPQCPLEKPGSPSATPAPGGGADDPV
CYP2C9 inh – blockers of cytochrome P450 2C9 activity – biochemical, luminescence, ADME assay, primary screen; inhibition, % at 5 µM; P11712; CYP2C9 Supersomes, luciferin-H conversion; actives 20% (n = 96,000); AID 777, 2007;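 active = blocking of liver enzyme CYP2C9 beyond about 50% at 5 µM, limit read from the data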
CYP2C9 activ – human CYP2C9 activators, primary screen, biochemical, luminescence. Cytochrome P450 2C9 (Homo sapiens), P11712. recombinant CYP2C9, luciferin-H conversion; stronger effect = higher value; factor 1 = untreated enzyme, 0 = blocked. activation factor at 5 µM. actives 1.4% (n = 96,000);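 active = activation factor of 2 or more for CYP2C9 at a 5 µM dose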;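 also: 0 = sulfaphenazole-blocked wells and 1 = vehicle-only wells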
CYP2C19 inh – blockers of cytochrome P450 2C19 activity – biochemical, luminescence, ADME assay, primary screen; P33261; CYP2C19 Supersomes, luciferin-H EGE luminescence, 30 min; inhibition, % at 5 µM; actives 21% (n = 96,000); AID 778, 2007;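 active = CYP2C19 inhibition above a set limit at 5 µM in the primary screen, cut at about 50% in these data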;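 also: plate controls were negative control wells for no effect and 2.5 mM tranylcypromine positive control for full effect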
* = called active by the depositor.

How did COc1ccc(CCNc2oc(COc3ccc(Br)cc3)nc2C#N)cc1OC do in these assays?
CYP2C19 act: 0.7; Cav32 inh: -3.4; CYP2C9 inh: 51*; CYP2C9 activ: 0.5; CYP2C19 inh: 34

How did CCc1ccc(NC(=O)c2ccccc2NC(=O)C2CCCO2)cc1 (stereo not given) do in these assays?
CYP2C19 act: 0.8; Cav32 inh: 1.2; CYP2C9 inh: 59*; CYP2C9 activ: 0.4; CYP2C19 inh: 21

What do the screens show for `CCn1cc(C(=O)NCc2ccco2)c(=O)c2cc(S(=O)(=O)N3CC(C)CC(C)C3)ccc21` (stereo not given)?
CYP2C19 act: 0.9; Cav32 inh: -8.1*; CYP2C9 inh: 58*; CYP2C9 activ: 0.4; CYP2C19 inh: 9

What do the screens show for `COC(=O)Cc1[nH]nc2c1C(c1c[nH]c3ccccc13)C(C#N)=C(N)O2` (stereo not given)?
CYP2C19 act: 0.5; Cav32 inh: 0.85; CYP2C9 inh: 26; CYP2C9 activ: 0.7; CYP2C19 inh: 52*

Results for O=c1c2c(nc3n1CCCCC3)sc1c(O)c(Br)ccc12 ?
CYP2C19 act: 1; Cav32 inh: 1.2; CYP2C9 inh: 16; CYP2C9 activ: 0.8; CYP2C19 inh: -5

Results for CC(C)C(OC(=O)c1ccco1)C(=O)NCc1ccccc1 (stereo not given) ?
CYP2C19 act: 0.7; Cav32 inh: 0.11; CYP2C9 inh: 23; CYP2C9 activ: 0.8; CYP2C19 inh: 33

What do the screens show for `CC(C)(C)[C@H]1C=C(C(=O)NCc2ccccc2)O[C@@H](OCCCCO)C1`?
Cav32 inh: 0.7

What do the screens show for `O=C(NCCc1ccncc1)c1ccccc1F`?
CYP2C19 act: 0.2; Cav32 inh: 0.2; CYP2C9 inh: 57*; CYP2C9 activ: 0.4; CYP2C19 inh: 81*

How did CS(=O)(=O)N(CC(=O)NC1CCCC1)c1cccc(F)c1 do in these assays?
CYP2C19 act: 0.7; Cav32 inh: 1; CYP2C9 inh: 9; CYP2C9 activ: 0.9; CYP2C19 inh: 29

What do the screens show for `CCn1c(CNc2ccc(C)cc2C)nnc1SCC(=O)N1CCCc2ccccc21`?
CYP2C19 act: 0.1; Cav32 inh: -2.4; CYP2C9 inh: 41; CYP2C9 activ: 0.6; CYP2C19 inh: 86*

How did COC(=O)C1=C(C)NC(=O)CC1c1ccc(F)c(Br)c1 (stereo not given) do in these assays?
CYP2C19 act: 0.5; Cav32 inh: 0.37; CYP2C9 inh: 27; CYP2C9 activ: 0.7; CYP2C19 inh: 51*

What do the screens show for `Cc1cc2n(n1)C(c1c[nH]c3ccccc13)Nc1ccccc1-2` (stereo not given)?
CYP2C19 act: 0.8; Cav32 inh: -0.38; CYP2C9 inh: 81*; CYP2C9 activ: 0.2; CYP2C19 inh: 22

How did CCOC(=O)c1ccc(NS(=O)(=O)c2cccc3nsnc23)cc1 do in these assays?
CYP2C19 act: 0.6; Cav32 inh: 0.00043; CYP2C9 inh: 78*; CYP2C9 activ: 0.2; CYP2C19 inh: 37

What do the screens show for `COc1ccc(-c2nc3nc(C)cc(=O)n3[nH]2)cc1`?
CYP2C19 act: 1; CYP2C9 inh: 7; CYP2C9 activ: 0.9; CYP2C19 inh: 2

Results for CCOc1ccccc1N1CC(O)=C(c2nc3ccccc3s2)C1=N ?
CYP2C19 act: 0.4; Cav32 inh: -3.5; CYP2C9 inh: 58*; CYP2C9 activ: 0.4; CYP2C19 inh: 59*

Results for Cc1ccc(C)c(N2CCN(c3nnnn3-c3ccccc3)CC2)c1 ?
CYP2C19 act: 0; Cav32 inh: -2.5; CYP2C9 inh: 91*; CYP2C9 activ: 0.1; CYP2C19 inh: 99*

What do the screens show for `CC1(C)CC(=O)C2=C(C1)N(c1ccc(F)cc1)C(N)=C(C#N)C2c1cccs1` (stereo not given)?
CYP2C19 act: 1; Cav32 inh: 2.1; CYP2C9 inh: 10; CYP2C9 activ: 0.9; CYP2C19 inh: -2

What do the screens show for `CC1Oc2ccccc2N(CC(=O)N(Cc2ccccc2)Cc2ccccn2)C1=O` (stereo not given)?
CYP2C19 act: 0.4; Cav32 inh: -1.4; CYP2C9 inh: 65*; CYP2C9 activ: 0.3; CYP2C19 inh: 61*

Compound activity from PubChem.
